# Results from publication PMC7862700, “An all-to-all approach to the identification of sequence-specific readers for epigenetic DNA modifications on cytosine”.
# Key:
# Assay in all cases: DAPPL (digital affinity profiling via proximity ligation, sequencing); 10 mM Tris-HCl pH 7.5, 50 mM NaCl, 1 mM DTT, 4% glycerol, room temperature, 30 min; GST-TFs on glutathione beads, 16-mer random dsDNA library, 0.1% formaldehyde crosslink after washing; high values mean tight binding
# Details in all cases: protein: recombinant; tags: N-terminal GST; dsDNA, one strand shown
# [1] = target: T1, ELK1 (Homo sapiens, UniProt P19419 1-428)
# T1 sequence: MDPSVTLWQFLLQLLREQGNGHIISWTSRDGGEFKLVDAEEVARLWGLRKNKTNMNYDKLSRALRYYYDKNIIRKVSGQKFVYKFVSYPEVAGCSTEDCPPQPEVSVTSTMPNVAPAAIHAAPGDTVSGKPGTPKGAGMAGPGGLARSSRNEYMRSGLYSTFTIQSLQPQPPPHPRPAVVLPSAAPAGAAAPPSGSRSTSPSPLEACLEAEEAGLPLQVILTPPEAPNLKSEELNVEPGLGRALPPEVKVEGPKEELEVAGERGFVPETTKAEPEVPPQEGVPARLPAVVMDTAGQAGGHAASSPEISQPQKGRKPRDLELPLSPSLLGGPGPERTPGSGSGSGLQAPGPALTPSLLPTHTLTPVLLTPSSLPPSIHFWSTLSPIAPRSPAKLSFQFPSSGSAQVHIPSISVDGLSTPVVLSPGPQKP
# How it was run: (§1)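 After expression in yeast as GST fusions, human transcription factors were bound to glutathione beads, DNA-barcoded and mixed with a tag-only sample. The pools were incubated with 200 nmole of a 16-mer random double-stranded DNA library in Tris/NaCl/DTT/glycerol buffer (30 min, room temperature), washed and crosslinked with 0.1% formaldehyde. Proximity ligation with BsaI/T4 ligase ran for 1 h at 37 °C, before PCR amplification and sequencing on an Illumina NextSeq500. Binding signal is a hexamer's read frequency for a factor divided by its frequency for the tag-only sample.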
# [2] = target: T2, ERG (Homo sapiens, UniProt P11308 1-479)
# T2 sequence: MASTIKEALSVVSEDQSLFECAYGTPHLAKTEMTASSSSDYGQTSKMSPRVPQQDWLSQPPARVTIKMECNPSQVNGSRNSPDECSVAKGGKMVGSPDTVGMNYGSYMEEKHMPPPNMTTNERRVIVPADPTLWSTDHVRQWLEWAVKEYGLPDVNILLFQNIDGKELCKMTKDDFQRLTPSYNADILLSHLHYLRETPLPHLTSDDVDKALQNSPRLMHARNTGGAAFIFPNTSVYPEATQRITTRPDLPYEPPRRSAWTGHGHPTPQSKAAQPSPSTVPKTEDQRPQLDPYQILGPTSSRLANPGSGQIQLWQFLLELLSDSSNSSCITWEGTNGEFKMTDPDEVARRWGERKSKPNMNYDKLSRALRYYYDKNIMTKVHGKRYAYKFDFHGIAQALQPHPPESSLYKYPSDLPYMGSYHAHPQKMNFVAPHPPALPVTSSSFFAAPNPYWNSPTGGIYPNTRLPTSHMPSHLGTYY
# How it was run: as §1
# [3] = target: T3, EHF (Homo sapiens, UniProt Q9NZC4 1-300)
# T3 sequence: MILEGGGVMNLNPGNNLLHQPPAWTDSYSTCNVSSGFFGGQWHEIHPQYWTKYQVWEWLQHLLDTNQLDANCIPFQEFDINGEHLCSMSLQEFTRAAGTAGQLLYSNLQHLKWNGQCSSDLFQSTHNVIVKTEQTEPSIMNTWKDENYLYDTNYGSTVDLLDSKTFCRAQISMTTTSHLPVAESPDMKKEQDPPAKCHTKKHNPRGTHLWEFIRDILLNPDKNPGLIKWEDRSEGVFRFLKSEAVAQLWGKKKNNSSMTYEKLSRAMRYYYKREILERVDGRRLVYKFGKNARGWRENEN
# How it was run: as §1
# [4] = target: SPIB (Homo sapiens, UniProt Q01892 1-262)
# Sequence of SPIB (Q01892 whole entry): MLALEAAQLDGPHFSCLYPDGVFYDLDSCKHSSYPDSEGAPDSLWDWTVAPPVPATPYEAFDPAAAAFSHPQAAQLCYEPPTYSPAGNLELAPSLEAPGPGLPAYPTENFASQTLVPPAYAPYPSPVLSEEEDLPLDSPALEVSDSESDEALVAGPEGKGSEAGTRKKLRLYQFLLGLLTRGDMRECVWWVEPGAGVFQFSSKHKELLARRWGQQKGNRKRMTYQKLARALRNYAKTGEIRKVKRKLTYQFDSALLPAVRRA
# How it was run: as §1
# [5] = target: ETV5 (Homo sapiens, UniProt P41161 1-510)
# Sequence of ETV5 (P41161 whole entry): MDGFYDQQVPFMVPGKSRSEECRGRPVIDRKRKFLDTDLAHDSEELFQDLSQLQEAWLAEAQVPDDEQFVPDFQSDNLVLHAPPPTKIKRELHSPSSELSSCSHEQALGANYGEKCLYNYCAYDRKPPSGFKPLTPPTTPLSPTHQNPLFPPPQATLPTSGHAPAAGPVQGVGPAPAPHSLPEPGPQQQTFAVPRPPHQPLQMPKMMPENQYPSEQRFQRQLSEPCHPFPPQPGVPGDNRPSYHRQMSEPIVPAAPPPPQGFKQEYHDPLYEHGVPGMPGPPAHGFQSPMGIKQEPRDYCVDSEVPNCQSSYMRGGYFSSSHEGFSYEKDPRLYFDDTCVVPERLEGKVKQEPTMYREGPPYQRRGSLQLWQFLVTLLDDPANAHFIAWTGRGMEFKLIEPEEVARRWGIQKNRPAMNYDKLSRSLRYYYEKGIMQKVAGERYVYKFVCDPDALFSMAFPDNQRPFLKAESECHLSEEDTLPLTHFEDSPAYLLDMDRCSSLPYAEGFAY
# How it was run: as §1
# [6] = target: T4, SPIC (Homo sapiens, UniProt Q8N5J4 1-248)
# T4 sequence: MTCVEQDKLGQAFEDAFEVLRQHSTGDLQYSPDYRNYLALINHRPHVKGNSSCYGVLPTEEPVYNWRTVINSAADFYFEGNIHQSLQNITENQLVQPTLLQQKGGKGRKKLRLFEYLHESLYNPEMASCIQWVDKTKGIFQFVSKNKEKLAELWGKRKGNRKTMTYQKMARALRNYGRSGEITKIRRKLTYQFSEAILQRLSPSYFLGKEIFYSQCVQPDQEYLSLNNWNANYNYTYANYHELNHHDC
# How it was run: as §1
# [7] = target: ELF4 (Homo sapiens, UniProt Q99607 1-663)
# Sequence of ELF4 (Q99607 whole entry): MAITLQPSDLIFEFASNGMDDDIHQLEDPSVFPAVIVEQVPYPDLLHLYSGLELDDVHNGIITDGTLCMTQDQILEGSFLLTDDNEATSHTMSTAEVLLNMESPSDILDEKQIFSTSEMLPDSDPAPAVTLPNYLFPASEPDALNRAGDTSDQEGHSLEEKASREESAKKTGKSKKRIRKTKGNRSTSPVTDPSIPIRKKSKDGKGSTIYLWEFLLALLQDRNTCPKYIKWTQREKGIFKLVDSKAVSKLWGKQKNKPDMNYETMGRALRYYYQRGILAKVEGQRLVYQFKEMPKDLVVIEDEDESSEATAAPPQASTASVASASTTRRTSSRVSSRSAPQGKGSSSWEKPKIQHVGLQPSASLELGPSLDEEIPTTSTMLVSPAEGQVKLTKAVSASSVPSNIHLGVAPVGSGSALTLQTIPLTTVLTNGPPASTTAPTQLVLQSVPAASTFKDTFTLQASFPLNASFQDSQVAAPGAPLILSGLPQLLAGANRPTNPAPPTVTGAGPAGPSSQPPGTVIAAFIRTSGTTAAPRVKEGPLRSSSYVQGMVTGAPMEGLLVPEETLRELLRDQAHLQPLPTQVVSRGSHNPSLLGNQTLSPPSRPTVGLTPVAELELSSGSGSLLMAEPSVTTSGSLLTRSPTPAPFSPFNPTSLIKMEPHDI
# How it was run: as §1
# [8] = target: T5, ELK4 (Homo sapiens, UniProt P28324-2 1-405)
# T5 sequence: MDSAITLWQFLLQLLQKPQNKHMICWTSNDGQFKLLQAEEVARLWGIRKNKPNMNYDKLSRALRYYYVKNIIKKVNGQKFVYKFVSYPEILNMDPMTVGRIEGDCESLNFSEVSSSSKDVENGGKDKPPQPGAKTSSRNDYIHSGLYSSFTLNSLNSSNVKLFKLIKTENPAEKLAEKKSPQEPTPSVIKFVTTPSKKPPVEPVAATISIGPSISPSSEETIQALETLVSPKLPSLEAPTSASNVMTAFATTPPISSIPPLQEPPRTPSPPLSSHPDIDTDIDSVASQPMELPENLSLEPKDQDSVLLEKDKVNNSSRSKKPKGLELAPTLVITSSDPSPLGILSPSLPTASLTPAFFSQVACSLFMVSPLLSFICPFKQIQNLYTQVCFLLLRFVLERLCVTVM
# How it was run: as §1
# [9] = target: T6, ELF3 (Homo sapiens, UniProt P78545 1-371)
# T6 sequence: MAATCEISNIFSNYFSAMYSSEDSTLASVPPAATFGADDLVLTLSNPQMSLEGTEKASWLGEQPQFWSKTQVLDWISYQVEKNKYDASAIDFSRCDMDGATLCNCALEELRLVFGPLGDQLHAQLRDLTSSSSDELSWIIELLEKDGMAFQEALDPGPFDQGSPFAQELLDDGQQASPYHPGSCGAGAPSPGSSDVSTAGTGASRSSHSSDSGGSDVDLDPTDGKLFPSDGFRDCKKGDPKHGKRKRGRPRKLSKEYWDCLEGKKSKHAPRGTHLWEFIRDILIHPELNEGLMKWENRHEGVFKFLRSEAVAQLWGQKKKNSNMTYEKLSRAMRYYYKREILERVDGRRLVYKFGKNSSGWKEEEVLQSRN
# How it was run: as §1
# [10] = target: T7, ERF (Homo sapiens, UniProt P50548 1-548)
# T7 sequence: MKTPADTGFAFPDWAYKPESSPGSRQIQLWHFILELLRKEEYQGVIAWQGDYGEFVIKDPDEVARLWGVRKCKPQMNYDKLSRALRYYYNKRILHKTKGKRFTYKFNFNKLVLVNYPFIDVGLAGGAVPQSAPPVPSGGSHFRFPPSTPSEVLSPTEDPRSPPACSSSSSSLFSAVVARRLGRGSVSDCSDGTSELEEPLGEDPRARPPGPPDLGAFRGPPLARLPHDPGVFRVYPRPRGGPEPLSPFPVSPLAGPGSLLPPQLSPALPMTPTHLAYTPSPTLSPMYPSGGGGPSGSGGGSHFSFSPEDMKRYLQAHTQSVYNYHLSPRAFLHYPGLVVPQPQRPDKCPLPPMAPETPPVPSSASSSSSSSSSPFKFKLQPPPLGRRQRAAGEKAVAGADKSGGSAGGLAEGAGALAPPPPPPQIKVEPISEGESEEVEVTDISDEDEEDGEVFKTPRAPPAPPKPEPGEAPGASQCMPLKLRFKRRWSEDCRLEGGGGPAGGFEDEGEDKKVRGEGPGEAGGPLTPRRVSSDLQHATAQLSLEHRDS
# How it was run: as §1
# [11] = target: T8, ETV3L (Homo sapiens, UniProt Q6ZN32 1-361)
# T8 sequence: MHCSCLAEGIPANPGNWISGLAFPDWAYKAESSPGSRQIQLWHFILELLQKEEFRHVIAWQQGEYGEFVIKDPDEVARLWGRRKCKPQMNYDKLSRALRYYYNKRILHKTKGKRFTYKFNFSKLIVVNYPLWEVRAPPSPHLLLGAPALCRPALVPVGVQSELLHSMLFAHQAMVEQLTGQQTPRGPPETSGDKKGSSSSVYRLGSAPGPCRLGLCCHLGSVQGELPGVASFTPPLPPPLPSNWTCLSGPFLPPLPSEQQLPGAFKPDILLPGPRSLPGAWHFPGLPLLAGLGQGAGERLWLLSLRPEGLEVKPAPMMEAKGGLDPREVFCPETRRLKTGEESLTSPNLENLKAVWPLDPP
# How it was run: as §1
# [12] = target: T9, ETS2 (Homo sapiens, UniProt P15036 1-469)
# T9 sequence: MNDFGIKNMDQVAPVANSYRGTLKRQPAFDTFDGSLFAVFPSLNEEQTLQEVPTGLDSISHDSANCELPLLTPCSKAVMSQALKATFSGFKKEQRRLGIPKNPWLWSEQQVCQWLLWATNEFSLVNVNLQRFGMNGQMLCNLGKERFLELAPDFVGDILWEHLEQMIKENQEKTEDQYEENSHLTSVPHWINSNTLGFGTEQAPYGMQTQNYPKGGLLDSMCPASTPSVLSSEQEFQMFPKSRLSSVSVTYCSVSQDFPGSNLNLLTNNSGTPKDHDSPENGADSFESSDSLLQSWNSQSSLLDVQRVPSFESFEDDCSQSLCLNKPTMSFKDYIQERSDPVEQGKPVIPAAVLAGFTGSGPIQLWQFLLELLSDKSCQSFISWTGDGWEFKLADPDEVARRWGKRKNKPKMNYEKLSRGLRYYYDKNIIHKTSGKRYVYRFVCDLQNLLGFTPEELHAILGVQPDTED
# How it was run: as §1
# [13] = target: T10, SPDEF (Homo sapiens, UniProt O95238 1-335)
# T10 sequence: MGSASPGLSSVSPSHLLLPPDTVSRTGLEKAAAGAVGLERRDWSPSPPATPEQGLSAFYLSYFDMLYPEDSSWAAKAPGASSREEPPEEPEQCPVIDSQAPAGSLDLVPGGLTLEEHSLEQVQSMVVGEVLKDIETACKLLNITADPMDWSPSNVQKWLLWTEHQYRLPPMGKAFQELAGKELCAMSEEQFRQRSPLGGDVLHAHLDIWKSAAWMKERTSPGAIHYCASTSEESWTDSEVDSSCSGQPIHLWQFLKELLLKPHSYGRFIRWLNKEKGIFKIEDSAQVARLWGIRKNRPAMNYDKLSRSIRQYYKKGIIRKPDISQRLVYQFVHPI
# How it was run: as §1
# [14] = target: T11, ETV7 (Homo sapiens, UniProt Q9Y603 1-341)
# T11 sequence: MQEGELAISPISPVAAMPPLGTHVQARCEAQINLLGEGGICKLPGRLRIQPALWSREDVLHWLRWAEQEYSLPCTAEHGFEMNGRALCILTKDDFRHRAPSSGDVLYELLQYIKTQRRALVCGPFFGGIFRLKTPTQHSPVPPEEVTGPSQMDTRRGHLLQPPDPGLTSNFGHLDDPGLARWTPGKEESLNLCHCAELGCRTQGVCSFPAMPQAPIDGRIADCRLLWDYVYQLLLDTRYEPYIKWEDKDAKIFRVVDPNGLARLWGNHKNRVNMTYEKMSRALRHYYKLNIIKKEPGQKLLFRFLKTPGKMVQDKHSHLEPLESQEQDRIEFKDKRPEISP
# How it was run: as §1
# [15] = target: T12, ETV3 (Homo sapiens, UniProt P41162-2 1-143)
# T12 sequence: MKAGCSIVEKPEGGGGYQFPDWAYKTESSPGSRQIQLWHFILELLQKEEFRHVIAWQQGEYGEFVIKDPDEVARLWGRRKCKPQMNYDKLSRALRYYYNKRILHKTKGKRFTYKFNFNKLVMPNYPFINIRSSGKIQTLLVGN
# How it was run: as §1
# [16] = target: ETV6 (Homo sapiens, UniProt P41212 1-452)
# Sequence of ETV6 (P41212 whole entry): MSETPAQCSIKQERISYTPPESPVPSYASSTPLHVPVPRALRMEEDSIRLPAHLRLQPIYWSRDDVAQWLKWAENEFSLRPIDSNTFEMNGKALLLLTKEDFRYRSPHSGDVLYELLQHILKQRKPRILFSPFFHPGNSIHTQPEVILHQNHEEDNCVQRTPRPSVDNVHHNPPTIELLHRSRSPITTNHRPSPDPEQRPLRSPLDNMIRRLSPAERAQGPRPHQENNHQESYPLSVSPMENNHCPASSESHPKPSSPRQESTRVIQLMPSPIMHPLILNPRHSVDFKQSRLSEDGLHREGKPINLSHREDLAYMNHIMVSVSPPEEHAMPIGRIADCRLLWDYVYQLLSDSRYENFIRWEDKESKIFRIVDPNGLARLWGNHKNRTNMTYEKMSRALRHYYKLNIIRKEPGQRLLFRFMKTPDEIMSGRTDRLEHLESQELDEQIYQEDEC
# How it was run: as §1
sequence,measurement,setting,value
GCCCCG,binding signal,[1],"1.07 fold enrichment (6-mer frequency, TF over GST control)"
same,binding signal,[2],"1.06 fold enrichment (6-mer frequency, TF over GST control)"
same,binding signal,[3],"1.01 fold enrichment (6-mer frequency, TF over GST control)"
same,binding signal,[4],"1.16 fold enrichment (6-mer frequency, TF over GST control)"
same,binding signal,[5],"1.02 fold enrichment (6-mer frequency, TF over GST control)"
same,binding signal,[6],"1.13 fold enrichment (6-mer frequency, TF over GST control)"
same,binding signal,[7],"1.09 fold enrichment (6-mer frequency, TF over GST control)"
same,binding signal,[8],"1.13 fold enrichment (6-mer frequency, TF over GST control)"
same,binding signal,[9],"1.08 fold enrichment (6-mer frequency, TF over GST control)"
same,binding signal,[10],"1 fold enrichment (6-mer frequency, TF over GST control)"
same,binding signal,[11],"1.03 fold enrichment (6-mer frequency, TF over GST control)"
same,binding signal,[12],"1.02 fold enrichment (6-mer frequency, TF over GST control)"
same,binding signal,[13],"1.01 fold enrichment (6-mer frequency, TF over GST control)"
same,binding signal,[14],"1.06 fold enrichment (6-mer frequency, TF over GST control)"
same,binding signal,[15],"1.15 fold enrichment (6-mer frequency, TF over GST control)"
same,binding signal,[16],"1.09 fold enrichment (6-mer frequency, TF over GST control)"
